Holding throughout (assay): NCI-60 one-dose screen, 48 h (100 = growth as untreated, 0 = no growth, -100 = all killed)
What all share (conditions): 10 µM unless noted

In assay [1] the test system is NCI-H23 lung.
Assay [2] deals with NCI-H226 lung.
Assay [3] has as its system NCI-H322M lung.
Assay [4] has as its system NCI-H460 lung.
Assay [5] has as its system HOP-92 NSCLC.
For assay [6], the system named is NCI-H522 lung.
Assay [7] concerns A549/ATCC NSCLC.
Assay [8] concerns 786-0 renal.
Assay [9] concerns COLO 205 colon.
For assay [10], the system named is HOP-62 NSCLC.

Compounds without any hit were thinned out: in the full panel of roughly 83,000, 20% have a hit.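 In brief: 96-well plates, 48 h treatment, single concentration, percent growth endpoint.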 A number with no mark means an inactive call. Activity calls are given as the source filed them. How the source made its calls: active means growth percent below 10; inactive means the rest.

As to `COc1ccc(C(=O)CSc2nccc(Nc3ccc(C(=O)O)cc3)n2)cc1`, the growth is 99.2% in [1]; 92.8% in assay [2]; 106% in assay [3]; 103% in assay [4]; 97.4% in assay [5]; 92.9% in assay [6]. Further, the growth in [7] was 99.7%; in assay [8] it was 103%; in [9], 107%.
Regarding `C[C@H]1[C@H](C)CC[C@]2(COC(=O)CCC(=O)O)CC[C@]3(C)C(=CC[C@@H]4[C@@]5(C)CCCNC(C)(C)[C@@H]5CC[C@]43C)[C@H]12`, the growth was 62.8% [100 µM] in assay [1]; 76.3% [100 µM] in assay [2]; 86.8% [100 µM] in assay [3]; 66.8% [100 µM] in assay [4]; -7.31% [100 µM] (active) in assay [5]; 70.9% [100 µM] in assay [7]. Also, the growth in [8] is 55.6% [100 µM]; in assay [9] it was 69.1% [100 µM].
Turning to `O=[N+]([O-])c1cc([N+](=O)[O-])c(NN=C(c2ccc(O)cc2)c2ccc(O)cc2)cc1Cl`, the growth in assay [2] was -28% (active); in assay [3] it was 9.47% (active); in [10], -91.2% (active); in assay [4] it was -6.95% (active); in assay [5], -69.6% (active); in [6] it was -55.1% (active). For the same compound, the results for the growth in assay [7], in assay [8] and in [9] were -71.2% (active), -89% (active) and 25.6%, respectively.
`COc1ncnc2c(-c3ccccc3)cn(COCc3ccccc3)c12`: the growth in [1] is 45.8%; in assay [2] it was 66.5%; in assay [3], 86.6%; in [4] it was 34.1%; in assay [5] it was -0.37% (active); in assay [6], 36.2%. For the same compound, the growth in assay [7] is 51.1%; in [8], 60.7%; in assay [9] it was 78.3%.
Turning to `C#C[C@]1(O)CC[C@H]2[C@@H]3CC=C4c5nc(Nc6ccccc6[N+](=O)[O-])sc5CC[C@]4(C)[C@H]3CC[C@@]21C`, the growth in assay [1] is 86.5%; in assay [2], 80.9%; in assay [3], 72.9%; in assay [4], 55.7%; in [5], 72.6%; in assay [6], 73.4%. The values for the growth in assay [7], in assay [8] and in assay [9] were 62.2%, 5.63% (active) and 86.7%, respectively.
As to `Cc1c(Cn2cc(COc3ccc(Br)cc3)nn2)c(C)c(Cn2cc(COc3ccc(Br)cc3)nn2)c(C)c1Cn1cc(COc2ccc(Br)cc2)nn1`, the growth in assay [1] is 98.7%; in [2], 88.2%; in assay [3], 108%; in assay [4] it was 102%; in [5], 93.7%; in assay [6], -30.4% (active). In addition, the figures for the growth in [7], in assay [8] and in assay [9] were 83.4%, 95.2% and 84.6%, respectively.
For `CCN(CC)CCCC(C)Nc1ccnc2cc(Cl)c(SCc3ccccc3)cc12` (centres undefined), the growth in assay [1] was -17.1% (active); in assay [2], 24.2%; in assay [3], -28.9% (active); in assay [4], -54.9% (active); in assay [5] it was -43.1% (active); in assay [6], -69.6% (active). Also, the growth in assay [7] was -23.1% (active); in assay [8], -93.3% (active); in assay [9], -89.5% (active).
For `Cn1cc(-c2nnc(-c3cn(C)c4ncc(Br)cc34)s2)c2cc(Br)ccc21`, the growth is 99.5% in [1]; 91.8% in [2]; 89.8% in assay [3]; 99.4% in assay [4]; 57.2% in assay [5]; 94.2% in assay [6]. Further, the growth was 94.4% in assay [7], 93.5% in assay [8] and 105% in [9].
For the compound `CC[C@]12C=CCN3CC[C@@]4(c5ccc(OC)cc5N(C)[C@H]4[C@@](O)(C(=O)OC)[C@@H]1OC(=O)CCC(=O)O[C@H]1CC[C@H]4[C@@H]5CCC6=CC(=O)CC[C@@H]6[C@H]5CC[C@]14C)[C@@H]32`, the growth in [1] is 12.9% [100 µM]; in [2], -18.3% [100 µM] (active); in assay [3] it was 36.1% [100 µM]; in [4], 1.51% [100 µM] (active); in assay [5] it was -20.3% [100 µM] (active); in assay [7], 14.5% [100 µM]. The growth was 10.2% [100 µM] in assay [8] and -87.6% [100 µM] (active) in assay [9].
Turning to `COc1ccc(/C=C/C=C\C(=O)c2ccc(-n3ccnc3)cc2)cc1`, the growth was 84.3% in [2]; 101% in [3]; 101% in [10]; 92.7% in [4]; 96.5% in assay [5]; 85.3% in assay [6]. Moreover, the results for the growth in assay [7], in assay [8] and in assay [9] were 81.9%, -0.616% (active) and 101%, respectively.
`CC(C)C1=NOC(=O)C1=Cc1cn(-c2ccccc2)nc1-c1cccc([N+](=O)[O-])c1`: the growth in assay [2] was 102%; in assay [3], 98.1%; in assay [10], 99.1%; in assay [4], 87.9%; in assay [5], 88.8%; in [6], 74.7%. In addition, the growth is 97% in [7], 76.7% in [8] and 109% in assay [9].
In the case of `Cn1cc(-c2nnc(-c3cn(C)c4ncccc34)o2)c2ccccc21`, the growth is 64.9% in [2]; 75.8% in assay [3]; 32.6% in assay [10]; 23.7% in [4]; 7.94% (active) in [5]; 21.3% in assay [6]. Further, the growth was 36% in [7], 59.7% in [8] and 25.7% in [9].
As for `CC(C)CCSc1nc(N)nc2nc[nH]c12`, the growth is 96.7% in assay [2]; 143% in assay [3]; 102% in assay [10]; 96.8% in assay [4]; 76.4% in assay [5]; 79.9% in assay [6]. In addition, the growth in assay [7] is 104%; in assay [8], 95.9%; in [9], 102%.
Take `CCC(C)[C@H](NC(=O)NC(=O)NC(=O)CI)C(=O)OC` (some centres undefined): the growth in assay [2] is 86.7%; in [3], 106%; in assay [10] it was 87.9%; in assay [4], 95.6%; in assay [5], -34.4% (active); in [6], -86.5% (active). In addition, the growth is 91.9% in assay [7], -50.3% (active) in [8] and 10.8% in [9].
As to `CCc1ccc(-c2ccc(COc3ccc(CC4SC(=O)NC4=O)cc3)cc2)cc1` (centres undefined), the growth in assay [2] is 84.5%; in [3], 89.8%; in assay [10] it was 84.5%; in assay [4], 79.3%; in assay [5] it was 60.7%; in [6] it was 45.5%. The growth in [7] was 64.8%; in assay [8], 78.1%; in [9] it was 99.9%.
For the compound `Cc1cccc(C[C@H](NC(=O)Nc2ccc(Cl)cc2F)C(=O)N[C@@H]2C(=O)N3C[C@H](O)C[C@H]3C(=O)N3CCN(C)C[C@H]3C(=O)N[C@@H](C)C(=O)N3C[C@H](C)C[C@H]3C(=O)O[C@H]2C)c1`, the growth in assay [2] is 45.2%; in assay [3], 65.7%; in assay [10], 34.3%; in assay [5] it was 33.2%; in assay [6], 33.2%; in [7], 35.6%. The growth is 66.6% in [8] and 11.2% in assay [9].
Consider `CC[C@]12C=CCN3CC[C@@]4(c5ccc(OC)cc5N(C)[C@H]4[C@@](O)(C(=O)OC)[C@@H]1OC(=O)CCC(=O)N[C@H](Cc1c[nH]c4ccccc14)C(=O)OC)[C@@H]32`, for which the growth in [2] was -37.2% [100 µM] (active); in assay [3], -53.9% [100 µM] (active); in assay [10] it was -7.11% [100 µM] (active); in assay [4], -65.7% [100 µM] (active); in assay [5] it was -56.7% [100 µM] (active); in assay [6], -16.2% [100 µM] (active). Also, the results for the growth in assay [7], in assay [8] and in assay [9] were -30.9% [100 µM] (active), -47.1% [100 µM] (active) and 0.36% [100 µM] (active), respectively.
Take `O=C(O)c1cccc(CN2CCN(c3cc4c(cc3F)c(=O)c(C(=O)O)cn4C3CC3)CC2)c1O`: the growth in [2] was 106%; in assay [3], 111%; in [10], 105%; in [4] it was 106%; in assay [5], 97%; in [6] it was 87.1%. Moreover, the growth in assay [7] is 99.5%; in assay [8] it was 102%; in assay [9], 103%.
For `Nc1nc(Nc2ccccc2)c2ncn(Cc3cc4c(cc3Br)OCO4)c2n1`, the growth in [2] is 29.4%; in assay [3], 30.2%; in [10] it was 11.3%; in [4], 5.33% (active); in [5], 40%; in assay [6], -40.5% (active). For the same compound, the figures for the growth in assay [7], in [8] and in assay [9] were 13.5%, 20.3% and -38.3% (active), respectively.
As to `O=S(=O)(NCc1ccccc1)c1ncnc2nc[nH]c12`, the growth in [2] is 99.4%; in [3], 109%; in [10] it was 103%; in assay [4], 117%; in assay [5], 117%; in [6], 95.5%. The growth in assay [7] is 86.5%; in assay [8] it was 107%; in [9], 109%.
Turning to `Cc1ccc(-c2cn(C/C=C3\C=CN(S(=O)(=O)c4ccccc4)CC3)nn2)cc1`, the growth in [2] was 99.5%; in assay [3] it was 95.8%; in assay [10], 97.6%; in assay [4] it was 99.1%; in assay [5], 92.7%; in assay [6] it was 93.3%. In addition, the results for the growth in assay [7], in [8] and in assay [9] were 104%, 101% and 129%, respectively.
As to `Cc1cc(C)nc(SCC(=O)Nc2cccc(N=Cc3ccccc3O)c2)n1`, the growth in assay [2] was 93.8%; in assay [3] it was 101%; in assay [10] it was 102%; in [4], 101%; in assay [5] it was 77.4%; in [6] it was 86.6%. In addition, the values for the growth in assay [7], in [8] and in [9] were 101%, 103% and 105%, respectively.
Consider `C[C@]12CCc3nc(Nc4ccccc4)sc3C1=CC[C@@H]1[C@@H]2CC[C@]2(C)/C(=N/NC(N)=S)CC[C@@H]12`, for which the growth was 15.6% in assay [2]; 81.9% in [3]; 68.2% in [10]; 70.3% in [4]; 85.4% in [5]; 32.5% in assay [6]. For the same compound, the growth was 43.1% in [7], -49.8% (active) in assay [8] and 58.1% in assay [9].

(Values after PubChem BioAssay (NCI).)
